This note sets out measurements from the supplement of paper PMC11417369.

In all, about 25,000 sequences were measured (“ln(normalized median fluorescence intensity)”: median about 9.7, highest 2% from about 11 on). The sample as a whole holds a higher share of the highest values than the screen did.

The assay has as its system PfAP2-HC AP2 domain (GST-tagged). Nature of the assay: gcPBM binding intensity (ln(normalized median fluorescence intensity)); higher = stronger DNA binding. In outline: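 An Agilent 4 × 180k array of primer-extended double-stranded 36-bp intergenic genomic probes, with negative controls, was incubated for 1 h with GST-tagged P. falciparum DNA-binding domains expressed in E. coli. Alexa488 anti-GST antibody detected bound protein, scanned at 488 nm. Binding intensity is the highest Masliner-normalised natural-log median intensity across replicate spots of either probe orientation.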
On to CTTATAATATTACGGGTGCTATAAATACATTATATT, for which the “gcPBM binding intensity (ln)” value is 9.72. The figure for “TGTGCCCAAAATTATGCACACACCTAAAATTAATTT [CACACA_site2914]” is 9.85.

Take “AAAAAAAAAAAAAACACACACATATATATATATATA [CACACA_site1891]”: the “gcPBM binding intensity (ln)” value stood at 10.4. The figure for “ATATATCTACAAATATGTACACACACACATATATAT [XGTACX_site1075]” is 11.1.

Regarding “TATGGTATATACAACACACACACATATGTATATATA [CACACA_site927]”, the “gcPBM binding intensity (ln)” value amounted to 10.9. The figure for “GATACAGATGGACACACACACATACATAAATACATA [CACACA_site5833]” is 11.3; for “TATGTGCCAAGACACACACACATATTTATATTTATA [CACACA_site6360]” it is 10.2.

As for “AAAATTCATAAATACACACACGCACATATATATATA [CACACA_site4227]”, the “gcPBM binding intensity (ln)” value was 10.2. Consider “TATATTATATTATACATACACACCCATATAATATGT [CACACA_site869]”, for which the “gcPBM binding intensity (ln)” value was found to be 10.1. As to “CATATACATACACATACACACATACACCCATACACA [CACACA_site8514]”, the “gcPBM binding intensity (ln)” value worked out at 10.2. The figure for “TAAATCCGCACGCACACACACATATTAATAAAAAAA [CACACA_site7800]” is 10.5; for “GTTTTCATCCAAAAAAGTACATTTATTTTTATACGA [XGTACX_site1039]” it is 9.39; for “TATATATATATATATACACACACACCCACCAAAGCG [CACACA_site7904]” it is 10.1. The figure for “ATCTTATATTATCACACACACACGCACAAAACAGAA [CACACA_site1463]” is 10.3; for “CAAATACAGAAACACACACACATATACATATATATA [CACACA_site3498]” it is 10.4; for “ATAAAATGAACAAACACACACACATATATATATATA [CACACA_site2402]” it is 10.9.

Turning to “TATATCAAAATACATACACACATTTGTATATACATT [CACACA_site2696]”, the “gcPBM binding intensity (ln)” value came to 10. The figure for “ATATATGGGGCGCAGGAAAAGAGTTTTGGAAATAAA [CACACA_negctrl_site1265]” is 9.63. The figure for “CATATACACGAACACACACACATATAAATAAATATA [CACACA_site6379]” is 10.6.

For the sequence “AATATAAATAAACACACACACATATATATATATATT [CACACA_site2906]”, the “gcPBM binding intensity (ln)” value came to 11. Turning to “CACAGACACGGACACACACACACACCCAGACACATA [CACACA_site4357]”, the “gcPBM binding intensity (ln)” value worked out at 11.6. Regarding “ATATTGTAAGTAAAATGTAATAAATATAATAAAATA [CACACA_negctrl_site697]”, the “gcPBM binding intensity (ln)” value came to 9.76.

As to “AACGCACGAGGACACACACACATATTTATATTTATA [CACACA_site6608]”, the “gcPBM binding intensity (ln)” value is 11.4. Consider “GGACTTTATAAAAATGGTACACGCAATTCTATAATC [XGTACX_site6515]”, for which the “gcPBM binding intensity (ln)” value worked out at 9.61. The figure for “ATATAATGACAAGTATAAGTATCACAAAGAAATAAA [CACACA_negctrl_site1403]” is 9.79. For “ATACAATAATATAAATGTACAAATTATATCTTAATT [XGTACX_site6004]”, the “gcPBM binding intensity (ln)” value was found to be 9.62. The figure for “AAAAAAAAAAAAAACACACACACAAATACAAATGGT [CACACA_site1721]” is 10.5. The figure for “AATAAATTGGTATGTTGTACAAAGTAACCATCGATT [XGTACX_site2823]” is 9.75; for “CATATTCCCCCCCACACACACACACCCATACATACC [CACACA_site2303]” it is 10.6. The figure for “AATATAAACACAAACACACACATATATATATATATA [CACACA_site4307]” is 10.1. As for “AAAAAAAAATTAAAAACACACATATATATATATATA [CACACA_site1580]”, the “gcPBM binding intensity (ln)” value amounted to 9.73. The figure for “ATATTTTTTTCATAGACACACACAATATATCTGTTT [CACACA_site8993]” is 10.1; for “AAAAAATACATCAAAAGAAACATATATATATATATA [GTGCAC_negctrl_site719]” it is 9.59. The figure for “TAAAAAAAAACAGAAACACACATTATTCATATATAT [CACACA_site2049]” is 10.2; for “TAAGTATACGCATACACACACACACCCAAAAAAAAA [CACACA_site425]” it is 10.4. The figure for “TCTTCCATTTTTATTACACACATAAATATGAAATCG [CACACA_site3471]” is 9.74; for “ATTAGTGACATTATTACACACAAAAGAAAACAGAAA [CACACA_site3984]” it is 9.99; for “AAAAATATAAACTGCACACACACAAAAAAAGAAAAA [CACACA_site648]” it is 10.8. “TAAATATATATATGGTGTACCATTTTGGGTTAATAT [XGTACX_site2706]”: the “gcPBM binding intensity (ln)” value is 9.54. As to “TACACCCACCAACACACACACACACTAATAAAAAAA [CACACA_site8060]”, the “gcPBM binding intensity (ln)” value amounted to 11.3. The figure for “AGCCACTTAAAATACACACACACCAAAAAAAAAAAA [CACACA_site5497]” is 10.2; for “CAAGGAACCAGACACACACACATAAATGTATATATA [CACACA_site752]” it is 10.2.

Regarding “AAAAAAAAAAAACACACACACACAAATATATAAAAA [CACACA_site1171]”, the “gcPBM binding intensity (ln)” value amounted to 10.6. The figure for “TAAAAAATAAAATAATGTACATATGAATTATATATT [XGTACX_site8398]” is 9.68. For “TTTTAATTAAAACACACACACACATATATATATATA [CACACA_site2291]”, the “gcPBM binding intensity (ln)” value was determined as 10.6. The figure for “AAAAAAAAAACACGCGCACACACACCCACCCACCCA [CACACA_site8689]” is 10.9; for “CGCACAGACGGACACACACACACATATATATATATA [CACACA_site5249]” it is 11.1; for “ACATATATATATATATATATATATATATATAGATAG [CACACA_negctrl_site783]” it is 9.92. In the case of “TTTTTTTTTTTGATTTGTACACAAAAAAAATATATG [XGTACX_site4547]”, the “gcPBM binding intensity (ln)” value worked out at 9.42.

Take “AAAAAAAATACATACACACACACACCCACATATATA [CACACA_site3561]”: the “gcPBM binding intensity (ln)” value is 10.6. The figure for “ATATATAATATTTATTGTACTATTTTATTTTTATAA [XGTACX_site705]” is 9.62. For “GAGAACATTGATACACGTACATAAGTTATAAGTATT [XGTACX_site7665]”, the “gcPBM binding intensity (ln)” value was found to be 9.71. The figure for “TACACATACAGACATACACACATACACATATACACA [CACACA_site6918]” is 10.5; for “GTAGAGAAAAAAATGTGGACACAAAAAATAAAAAGG [XGTACX_site4058]” it is 9.79; for “CACGCATACAGACACACACACACACCCATATATATA [CACACA_site636]” it is 10.6.

For the sequence “ATGTACTATGATAATGCATGCAATAATACATTTTTA [TGCATGCA_site318]”, the “gcPBM binding intensity (ln)” value amounted to 9.6.

Take “TTCAATTTTTTATGAACACACAAAAAAAAAAAAAAA [CACACA_site2533]”: the “gcPBM binding intensity (ln)” value stood at 9.23. Consider “TACACAAGCAGACACACACACATATATATATATATA [CACACA_site1270]”, for which the “gcPBM binding intensity (ln)” value came out at 10.2. The figure for “AAATATATATATATAATACACACTAAAGTAACATAA [CACACA_site2870]” is 10; for “TCCTTATTTATATAATGTACTTTTTTTTTTCATTTT [XGTACX_site4275]” it is 9.64. With “TTTATTTATTAATACACACACACACCCAGACAAAAT [CACACA_site4292]”, the “gcPBM binding intensity (ln)” value amounted to 11.3. The figure for “AAAAAAAAAAAAAAAACACACATATAGATTTATATA [CACACA_site7196]” is 9.88; for “AAGGATATAACATACACACACACACCCATATATATA [CACACA_site4142]” it is 11.1.

Turning to “GACACAAAAAAATAATAATAATAATAATAATAAATA [XGTACX_negctrl_site145]”, the “gcPBM binding intensity (ln)” value stood at 9.75. As to “TACACAAACAGACACACACACACACGCGCACAAAAA [CACACA_site7192]”, the “gcPBM binding intensity (ln)” value was 11. The figure for “TTAAAAAAAAAACACACACACATACACATATATATA [CACACA_site3299]” is 11.1. The figure for “AACAATGTTGTACATACACACACACTAATAAAAAAT [CACACA_site8758]” is 10.3; for “ACAAATAAATATTCGCGTACTTATATAATATTACGA [XGTACX_site6428]” it is 9.66; for “AAATAAAAAGGGTGCACACAAAAATATATATATATA [CACACA_site1728]” it is 9.94.

Turning to “AATAAAATAATAAAAGCACACAAGAATACACCCAAA [CACACA_site7919]”, the “gcPBM binding intensity (ln)” value is 10.6. On to “TTTAATTCTTATATTTGTACAGATTCATAATTAAAT [XGTACX_site7465]”, for which the “gcPBM binding intensity (ln)” value is 9.41. The figure for “TTTAATAATATAATGTGTACTTAAAAATTTATATAT [XGTACX_site5821]” is 9.44; for “AAGATTTGAAAAAATACACACAATAAAAAAATAAAA [CACACA_site3281]” it is 10.1; for “TAATTTTTATTCAGTTCACACACGCTTTAATATTAT [CACACA_site9147]” it is 9.94.

Consider “CGTAGCCGCACTAACACACACAAATATACGCAATCA [CACACA_site2898]”, for which the “gcPBM binding intensity (ln)” value turned out to be 10.1. The figure for “AATAAGTATACACATACACACACACCCAAAAAAAAA [CACACA_site8034]” is 11; for “AAGAATACACCACGCACACACACTTGAGAAAAAATA [CACACA_site3828]” it is 11.2; for “AGCACCCACCAACACACACACACACCCACCCACCCA [CACACA_site8011]” it is 11.2. The figure for “ATAAATAAAAACACAAAACAAAACAAAACAAAACAA [CACACA_negctrl_site1257]” is 9.61. Turning to “ATAAATACTAGGCACACACACATATATATATATATA [CACACA_site2080]”, the “gcPBM binding intensity (ln)” value is 10.4.

Take “AAAAAAAAAATACATACACACACACCCACCCATATA [CACACA_site9187]”: the “gcPBM binding intensity (ln)” value is 10.5. For “AAAATACATAGACACACACACACACGGATATAAATA [CACACA_site7643]”, the “gcPBM binding intensity (ln)” value was determined as 11.2. The figure for “TATATAAATAGACACACACACACATATAAATAAATA [CACACA_site7855]” is 10.7. The figure for “AAAAAAAAAAATATAACACACAACAAAAAAATATAT [CACACA_site1753]” is 10.4. The figure for “AGCACAGACGGACACACACACACACCCACAGACACA [CACACA_site4358]” is 11.4; for “TAAAGAGTCATGTGGTGTACCTGCTTCACCACATAT [XGTACX_site1288]” it is 9.4. For “TTTTTCAGATCCTATATAGTATCATATAAATTCCAT [CACACA_negctrl_site56]”, the “gcPBM binding intensity (ln)” value came to 9.39. “TAAACAGACATATAAACACACATATAAACCGACATA [CACACA_site2478]”: the “gcPBM binding intensity (ln)” value is 10.3. The figure for AAATTATATACCACAGTGCAAAAGGCAGGTATACGT is 9.91.
